Inconclusive results are not listed. Entries that show only a call come without a potency. The source made the active and inactive calls. Calls come from the whole dose curve; as a rule, active = well fitted cell-killing curve with a large enough effect; inconclusive = small, poorly fitted or top-dose-only effect; inactive = flat fitted curve, though single readings scatter.
assay: qHTS of pediatric cancer cell lines to identify multiple opportunities for drug repurposing: Primary screen for DAOY cells (AID 1347090); details: DAOY medulloblastoma viability, CellTiter-Glo luminescence, 48 h; series mostly up to 46 µM; note: nearly all actives have a fitted effect of over 55% in size
Method in brief: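 Eight- or eleven-point concentration series, 48 h treatment at 37 degrees C in growth media; readout CellTiter-Glo luminescence. Potency and efficacy were taken from the concentration-response curves.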
Potency is the fitted concentration of half-maximal effect.

SMILES | Potency
CCc1cc(C(C)=NOCc2ccc(C3CCCCC3)c(C(F)(F)F)c2)ccc1CN1CC(C(=O)O)C1 | 590 nM (active)
COc1ccc([C@@H]2CNC(=O)C2)cc1OC1CCCC1 | 3720 nM (active)
CC(=O)O[C@]1(C(C)=O)CC[C@H]2[C@@H]3C=C(C)C4=CC(=O)CC[C@]4(C)[C@@H]3CC[C@@]21C | 7430 nM (active)
N#CC(=C(N)Sc1ccc(N)cc1)c1ccccc1C(F)(F)F | inactive
COc1cc(C)c(Sc2cnc(NC(=O)c3ccc(CNC(C)C(C)(C)C)cc3)s2)cc1C(=O)N1CCN(C(C)=O)CC1 (centres undefined) | 18700 nM (active)
COc1ccc(Nc2cc(-c3cnc(N)nc3)nc(N3CCOCC3)n2)cn1 | 4690 nM (active)
C[N+]1(C)[C@@H]2C[C@@H](OC(=O)C(O)(c3cccs3)c3cccs3)C[C@H]1[C@@H]1O[C@@H]12 | inactive
CC(=O)N[C@H]1[C@@H]([C@H](O)[C@H](O)CO)OC(C(=O)O)=C[C@@H]1N=C(N)N | inactive
CS(=O)(=O)N1CCc2c(-c3cnc(N)nc3)nc(N3CCOCC3)nc21 | 469 nM (active)
CC(=O)N1CCN(c2ccc(OCc3nn(C)c(C)c3-c3cccc4c(CCCOc5cccc6ccccc56)c(C(=O)O)n(Cc5cccnc5)c34)cc2)CC1 | 118 nM (active)
NC1=N[C@H]2[C@H](CS[C@H]2CCCCC(=O)O)N1 | inactive
OCc1ccccc1O[C@@H]1O[C@H](CO)[C@H](O)[C@H](O)[C@H]1O | inactive
OCCN1C[C@H](O)[C@@H](O)[C@H](O)[C@@H]1CO | inactive
COC(=O)[C@@H]1CC2=CC(=O)CC[C@]2(C)[C@@]23O[C@@H]2C[C@@]2(C)[C@H](CC[C@@]24CCC(=O)O4)[C@@H]13 | inactive
CN[C@H](CC(C)C)C(=O)N[C@H]1C(=O)N[C@@H](CC(N)=O)C(=O)N[C@@H]2C(=O)N[C@H]3C(=O)N[C@H](C(=O)N[C@H](C(=O)O)c4cc(O)cc(O)c4-c4cc3ccc4O)[C@H](O)c3ccc(c(Cl)c3)Oc3cc2cc(c3O[C@@H]2O[C@H](CO)[C@@H](O)[C@H](O)[C@@H]2O[C@H]2C[C@](C)(N)[C@H](O)[C@H](C)O2)Oc2ccc(cc2Cl)[C@H]1O | inactive
Cc1cn([C@@H]2O[C@H](CO)[C@@H](O)[C@H]2F)c(=O)[nH]c1=O | inactive
Cc1ccccc1C(=O)Nc1ccc(C(=O)N2CCCC(O)c3cc(Cl)ccc32)c(C)c1 (centres undefined) | inactive
CN[C@H]1[C@@H](O)[C@@H]2O[C@@H]3O[C@H](C)CC(=O)[C@]3(O)O[C@@H]2[C@@H](NC)[C@H]1O | 296 nM (active)
O=c1[nH]c(=O)n([C@H]2C[C@@H](O)[C@@H](CO)O2)cc1C=CBr | inactive
C=Cc1c(C)c2cc3nc(cc4[nH]c(cc5nc(cc1[nH]2)C(C)=C5CCC(=O)O)c(CCC(=O)OC)c4C)[C@@]1(C)C3=CC=C(C(=O)OC)[C@H]1C(=O)OC | 187 nM (active)
CC(C)(O)CC[C@@H](O)[C@](C)(O)[C@H]1CC[C@@]2(O)C3=CC(=O)[C@@H]4C[C@@H](O)[C@@H](O)C[C@]4(C)[C@@H]3CC[C@]12C | inactive
CCCCC(=O)O[C@]1(C(=O)CO)[C@@H](C)C[C@H]2[C@@H]3CCC4=CC(=O)C=C[C@]4(C)[C@@]3(F)[C@@H](O)C[C@@]21C | inactive
CC(=O)C1=C(O)C=C2Oc3c(C(C)=O)c(O)c(C)c(O)c3C2(C)C1=O (centres undefined) | inactive
C=CC(=O)N1CCc2ccc(-n3c(=O)ccc4cnc5ccc(-c6cnn(C)c6)cc5c43)cc21 | 5900 nM (active)
CC(Cc1ccc(O)c(O)c1)(NN)C(=O)O (centres undefined) | inactive
O=C(Nc1ccc(Oc2ccnc3[nH]ccc23)c(F)c1)c1cccn(-c2ccc(F)cc2)c1=O | inactive
C[C@@H]1[C@H](C)CC[C@]2(C(=O)O)CC[C@]3(C)C(=CC[C@@H]4[C@@]5(C)C[C@@H](O)[C@H](O)[C@@](C)(CO)[C@H]5CC[C@]43C)[C@@H]12 | inactive
CCCCCCCCCCCCc1ccc(S(=O)(=O)Nc2nncs2)cc1 | inactive
CON=C(C(=O)N[C@@H]1C(=O)N2C(C(=O)O)=C(CSC(=O)c3ccco3)CS[C@H]12)c1csc(N)n1 | inactive
